The nature of test [1]: P. berghei load reduction in hepatocytes – cell-based, HepG2, luciferase luminescence, HepG2 viability, primary screen (AID 624349; in the data active = parasite load remaining mostly below about 12%, no sharp cut-off; inactive = mostly above about 10%;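 note: 100% = mean of DMSO negative control wells on the same plate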). As to conditions: P. berghei liver stage in HepG2, luciferase luminescence, concentration not given here; parasite load remaining: stronger effect = lower value; viability: measured here: HepG2 viability without parasites.
Test [2] in a line: Wnt pathway potentiators raising nuclear beta-catenin – imaging, WNT3A-conditioned medium, mouse C2C12, NPC library, primary screen (AID 1117326; in the data active = nuclear beta-catenin stimulation mostly above about 4.2%, no sharp cut-off; inactive = mostly below about 10%). As to conditions: stronger effect = higher value.
The nature of test [3]: stimulators of insulin release from INS-1E, primary screen, cell-based, 5 mM glucose, NPC library (AID 1117329;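 active = compound raises insulin release from rat beta cells at 5 mM glucose, no numeric limit stated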). As to conditions: rat INS-1E insulin secretion, at 10 µM, stronger effect = higher value.
Test [4] is described as follows: growth inhibition of GSK3B-pretreated HCT116 cells – cell-based, CellTiter-Glo, 0.2 to 20 µM (AID 1117336;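 active = compounds lowering colon cancer cell viability after pretreatment blocking the GSK3B kinase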). As to conditions: HCT116 viability after GSK3B inhibitor, at 20 µM, stronger effect = higher value.
The nature of test [5]: inhibition of endothelial tube formation, primary screen, imaging, VEGF stimulated, CD31 staining, tube area, NPC library (AID 1117340;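 active = compound that reduces growth-factor-driven endothelial tube area in a mixed cell culture, no cutoff stated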). As to conditions: VEGF-stimulated ADSC/ECFC co-culture, at 10 µM, stronger effect = higher value.
A short description of test [6]: GLP1 release stimulators, primary, NCI-H716, NPC library (AID 1117341;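 active = compound raises GLP1 secretion from the human gut endocrine cells, with no numeric limit stated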). As to conditions: NCI-H716 cells, at 10 µM, stronger effect = higher value.
Test [7] is described as follows: HCT116 colon cancer cell growth inhibition, primary screen, CellTiter-Glo luminescence, NPC library (AID 1117342;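 active = compounds that lower survival of HCT116 colon cancer cells in the luminescence readout, no numeric limit stated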). As to conditions: at 20 µM (top of the series). (ATP-based viability assays read luminescence as a measure of living cells.)
A short description of test [8]: reduced SW480 viability measured with CellTiter-Glo, NPC library, primary (AID 1117343;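 active = compounds that lower viability of the colon cancer cells in the luminescence readout, with no numeric limit stated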). As to conditions: CellTiter-Glo luminescence; at 20 µM (top of the series) unless noted.
A short description of test [9]: NPC library primary testing for decreased DLD-1 cell viability via CellTiter-Glo (AID 1117346;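 active = compounds that lower survival of DLD-1 colon cancer cells in the luminescence readout, no cutoff given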). As to conditions: DLD-1 viability, CellTiter-Glo luminescence; at 20 µM (top of the series).
The nature of test [10]: viability loss with induced miR-34 in A549 – imaging, A549 dox-inducible miR-34, nuclei and caspase counts, primary screen (AID 1347080;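 active = compounds whose cell count with miR-34 switched on is under 0.7 times the count with it off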). As to conditions: A549 miR-34 inducible, Hoechst nuclei count, 48 h.
The nature of test [11]: blockers of cellular phospholipid synthesis – cell-based, LOPAC library, screen 4, primary screen (AID 1347384; call rule not given here). As to conditions: animal cells, phospholipid biosynthesis inhibition screen; at 10 µM.
Test [12] in a line: MELAS cybrid and Rieske KO viability enhancers – cell-based, MELAS cybrids, Rieske KO mouse fibroblasts, CellTiter-Glo, primary screen (AID 1508586;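 active = mean z-score across replicates of 1.96 or higher in either the MELAS or the Rieske mutant cell line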;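 note: z relative to plate mean and SD of compound and empty wells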). As to conditions: low glucose.
Test [13] is described as follows: galactose survival enhancers in mitochondrial complex I cybrids – cell-based, galactose medium, ATP luminescence, primary screen (AID 1645843;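 active = z-score of at least 1.8 in each of two replicates, scored against plate mean and spread of sample wells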;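 note: positive z means more ATP and so rescue of galactose-driven cybrid death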). As to conditions: complex I mutant cybrid cells, 72 h, stronger effect = higher value.
Test [14] in a line: viability loss in pontine glioma line – cell-based, SU-DIPG-IV, MIPE4.0, CellTiter-Glo, qHTS, dose response (AID 1347063).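 Note: compound exposure lasted 48 hours before the viability readout.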 As to conditions: CellTiter-Glo ATP luminescence.
Test [15] can be described thus: viability loss in pontine glioma line – cell-based, JHH-DIPG-1, MIPE4.0, CellTiter-Glo, qHTS, dose response (AID 1347062; cut-off not given, nearly all actives have AC50 up to about 27 µM;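 for AC50: cells exposed to compound for two days before readout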). As to conditions: JHH-DIPG-1 viability, CellTiter-Glo ATP luminescence.
A short description of test [16]: growth inhibition of DIPG cells – cell-based, MIPE4.0 library, CellTiter-Glo luminescence, qHTS (AID 1347066).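 Note: cells exposed to compound for 48 hours before readout.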 As to conditions: SU-DIPG-VI viability, CellTiter-Glo ATP luminescence.
Test [17] in a line: JHH-DIPG-1 glioma cell viability, MIPE5.0 library, CellTiter-Glo luminescence, qHTS (AID 1347067; cut-off not given, nearly all actives have AC50 up to about 26 µM;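 note: cells exposed to compound for 48 hours before readout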). As to conditions: JHH-DIPG-1 glioma viability, CellTiter-Glo ATP luminescence.
A short description of test [18]: growth inhibition of DIPG cells – cell-based, MIPE5.0 library, qHTS (AID 1347068; cut-off not given, nearly all actives have IC50 up to about 30 µM). As to conditions: SU-DIPG-XXV viability. On the technique in general: Quantitative high-throughput screening tests each substance at several concentrations.
Setting [19] is: stronger effect = lower value, cell number ratio, induced over uninduced.
The mark [20] stands for this setting: measured here: relative caspase fold change +Dox/-Dox.
The mark [21] stands for this setting: measured here: total cells with miR-34 induction, stronger effect = lower value.
Setting [22] is: measured here: total cells without miR-34 induction.
Setting [23] is: MELAS cybrid survival, CellTiter-Glo 48 h, stronger effect = higher value.
[24] abbreviates: Rieske KO mouse fibroblast survival, CellTiter-Glo 72 h.

The structures appear in SMILES notation. Values joined by “and” are separate entries in the source; they are usually repeats but may differ in a detail not shown here. Equal values may be shown once. Inconclusive results are not listed. Active and inactive are the calls of the source. Unless noted, no cut-off is given here; in the data, nearly all actives have AC50 up to about 30 µM.

As a reminder, the viability is a read-out of living cells in per cent, often relative to untreated cells. For `CC1=C(C)C(=O)C(CCCCC#CCCCC#CCO)=C(C)C1=O`, in [1], the parasite load remaining was 55.8% (inactive). The viability in test [1] was 216%. Also, the nuclear beta-catenin stimulation is 2.7% (inactive) in test [2] (at 10 µM) and -0.7% in test [2] (stimulation, at 2 µM). The insulin secretion stimulation in test [3] was 2.7% (inactive). In test [4], the viability decrease is 96% (active). The tube area decrease in [5] was 16% (inactive). Also, in [6], the GLP1 secretion stimulation is 5% (inactive). Besides, the inhibition of viability in [7] is 87.4% (active). Also, the viability decrease (inhibition) in test [8] is 126% (active); in test [9], 54.6% (active). For the same compound, the fold change in [10] (setting [19]) is 1.02 (inactive) and 0.926 (inactive) and 0.838 (inactive); in test [10] (setting [20]), 1.5 and 0.952 and 1.53. Further, the cell count was 8160 and 3040 and 7890 in test [10] (setting [21]); 7960 and 3280 and 9410 in [10] (setting [22]). Besides, the compound was classed as inactive in [11]. Further, the z-score in [12] (setting [23]) is 0.195 (inactive); in test [12] (setting [24]), -1.24; in test [13] it was -1.52 (inactive) and -1.61 (inactive).

The term AC50 denotes the concentration at which the activity in the assay is half-maximal. Consider `O[C@@H](CNC[C@H](O)[C@H]1CCc2cc(F)ccc2O1)[C@@H]1CCc2cc(F)ccc2O1`, for which the nuclear beta-catenin stimulation was 8.6% (inactive) in test [2] (at 10 µM) and -2.1% in test [2] (stimulation, at 2 µM). In addition, the insulin secretion stimulation in test [3] was 2.75% (inactive). Also, the viability decrease in [4] is 108% (active). In [5], the tube area decrease was 60.9% (active). For the same compound, in test [6], the GLP1 secretion stimulation is 5.8% (inactive). In addition, in [7], the inhibition of viability was 112% (active). The viability decrease (inhibition) was 130% (active) in test [8] and 101% (active) in test [9]. For the same compound, in test [14], the AC50 was 20.9 µM (active).

Turning to `CN(c1nccc(=O)[nH]1)C1CCN(c2nc3ccccc3n2Cc2ccc(F)cc2)CC1`, the nuclear beta-catenin stimulation in [2] (at 10 µM) was -1.9% (inactive); in [2] (stimulation, at 2 µM) it was -0.5%. Moreover, the insulin secretion stimulation in test [3] was 4.3% (inactive). For the same compound, the viability decrease in test [4] was -6.8% (inactive). Besides, in [5], the tube area decrease is 10.5% (inactive). Further, the GLP1 secretion stimulation in test [6] was -3% (inactive). Further, the inhibition of viability in [7] was 26.2% (inactive). Besides, the viability decrease (inhibition) in test [8] is 9.6% (inactive); in [9], -5.1% (inactive). Further, the outcome in test [15], in [14] and in [16] was inactive. Moreover, the values for the z-score in test [12] (setting [23]) and in [12] (setting [24]) were 0.306 (inactive) and 0.258, respectively.

Turning to `Cc1c(C(=O)NN2CCCCC2)nn(-c2ccc(Cl)cc2Cl)c1-c1ccc(Cl)cc1`, the nuclear beta-catenin stimulation in test [2] (at 10 µM) was -0.4% (inactive); in test [2] (stimulation, at 2 µM) it was -0.1%. Moreover, the insulin secretion stimulation in test [3] is 3% (inactive). For the same compound, the viability decrease in test [4] was 109% (active). In test [5], the tube area decrease is 110% (active). Further, the GLP1 secretion stimulation in test [6] is 1.2% (inactive). Further, the inhibition of viability in test [7] was 108% (active). Also, the viability decrease (inhibition) in test [8] is 130% (active); in test [9], 101% (active). In addition, the concentration at half-maximal activity (AC50) in test [15] is 16.6 µM (active); in [14] it was 16.6 µM (active); in test [17], 18.6 µM (active). Besides, the result in test [18] was inactive. Further, the fold change in [10] (setting [19]) was 0.783 (inactive) and 0.989 (inactive); in test [10] (setting [20]) it was 0.923 and 2.07. Further, the cell count in test [10] (setting [21]) was 4800 and 7920; in test [10] (setting [22]), 6120 and 8010. For the same compound, the z-score was -1.37 (inactive) and -3.1 (inactive) in [12] (setting [23]); 0.317 and -0.818 in test [12] (setting [24]); -2.65 (inactive) in [13].

Take `O=C(O)c1cccc(-c2noc(-c3ccccc3F)n2)c1`: the nuclear beta-catenin stimulation in test [2] (at 10 µM) was 2.5% (inactive); in test [2] (stimulation, at 2 µM), 4.8%. Also, the insulin secretion stimulation in [3] was 0% (inactive). The viability decrease in [4] is 8.8% (inactive). For the same compound, the tube area decrease in test [5] was -5.7% (inactive). The GLP1 secretion stimulation in test [6] was 2.2% (inactive). The inhibition of viability in test [7] was 15.5% (inactive). The viability decrease (inhibition) in test [8] was 2.3% (inactive); in [9], -11% (inactive). For the same compound, the compound was classed as inactive in test [14], in test [16] and in test [18]. Further, the fold change in test [10] (setting [19]) was 0.927 (inactive); in test [10] (setting [20]) it was 0.71. In addition, the figures for the cell count in [10] (setting [21]) and in test [10] (setting [22]) were 10200 and 11000, respectively. Moreover, the z-score was -0.357 (inactive) in test [12] (setting [23]) and 0.633 in [12] (setting [24]).

The values above are taken from PubChem BioAssay.
